In the library only some 0.43% were active in any assay of this set; here they are far more common.
GLA spleen mod: qHTS Assay for Inhibitors and Activators of Human alpha-Galactosidase From Spleen Homogenate | hit rate 0.008% among 240,000 | AID 2107, 2009 | Potency, µM (top dose mostly 80 µM), for inactives: top-dose activity change, negative = inhibition, actives largely listed as inhibitors | human spleen homogenate, 4MU-alpha-Gal fluorescence, 40 min | Alpha-galactosidase A (Homo sapiens), P06280;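 also: potency is read from the fitted curve at half-maximal effect; 0% = enzyme with vehicle and -100% = no enzyme basal signal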
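Spleen homogenate 1 ug + cpd (titration) + 4-MU-alpha-D-galactopyranoside 1 mM; 37C 40 min; 50 mM citrate/phosphate pH 5.0, 0.01% Tween-20; stop pH 10; fluorescence 365/440; AC50 via Hill.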
GLA inh pH 4.5: qHTS Assay for Inhibitors of Human alpha-Galactosidase at pH 4.5; activity change, negative = inhibition, % at 105 µM; AID 1467, 2008; 230,000 tested, under 10 active; purified enzyme, 4-MU-alpha-Gal fluorescence, pH 4.5;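 also: 0% = full activity with enzyme and -100% = basal without enzyme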
Target sequence (P06280 whole entry, looked up): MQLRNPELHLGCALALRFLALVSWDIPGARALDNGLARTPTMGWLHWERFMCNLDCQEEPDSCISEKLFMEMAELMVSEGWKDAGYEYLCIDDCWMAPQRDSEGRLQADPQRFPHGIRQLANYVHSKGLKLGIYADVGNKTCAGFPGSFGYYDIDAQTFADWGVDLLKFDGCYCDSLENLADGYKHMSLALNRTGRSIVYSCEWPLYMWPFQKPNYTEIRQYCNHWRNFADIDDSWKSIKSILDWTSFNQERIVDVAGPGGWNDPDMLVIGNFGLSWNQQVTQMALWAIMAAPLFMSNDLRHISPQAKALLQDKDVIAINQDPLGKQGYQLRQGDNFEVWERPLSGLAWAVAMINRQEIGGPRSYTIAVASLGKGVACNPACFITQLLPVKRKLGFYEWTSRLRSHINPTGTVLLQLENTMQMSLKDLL
GAA glycogen mod: qHTS Assay for Inhibitors and Activators of Human alpha-Glucosidase Cleavage of Glycogen. AID 2100, 2009. hit rate 0.38% among 300,000. Potency, µM (doses to about 76.4 µM), for the others: at the highest dose activity change, negative = inhibition, hits mostly inhibitors. recombinant GAA, glycogen substrate, Amplex Red glucose oxidase fluorescence;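 also: potency is read from the fitted curve at half-maximal effect; 0% = full enzyme reaction and -100% = no-enzyme basal signal; the screen sought inhibitors and activators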
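Recombinant human enzyme (4 nM); glycogen substrate; 37 C, 40 min, pH 5.0. Readout: coupled glucose oxidase/Amplex Red fluorescence.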
N370S GC: qHTS Assay for Inhibitors and Activators of N370S glucocerebrosidase as a Potential Chaperone Treatment of Gaucher Disease. Potency, µM (titrated, usually from 59.4 µM), inactives show top-dose activity change, negative = inhibition, most hits filed as inhibitors. hit rate 0.092% among 330,000. N370S GC spleen homogenate, 4MU-glucoside fluorescence. Lysosomal acid glucosylceramidase (Homo sapiens), P04062;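 also: potency is read from the fitted curve at half-maximal effect; 0% = full enzyme activity and -100% = no enzyme basal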
GAA inhib: qHTS Assay for Inhibitors of Human alpha-Glucosidase as a Potential Chaperone Treatment of Pompe Disease. Lysosomal alpha-glucosidase (Homo sapiens), P10253. purified human GAA, 4-MU-alpha-glucoside fluorescence. hit rate 0.005% among 200,000. AID 1466, 2008. Potency, µM (top dose mostly 76.9 µM), inactives show at the top dose activity change, negative = inhibition, hits mostly inhibitors;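 also: potency is read from the fitted curve at half-maximal effect; plate controls were uninhibited enzyme wells for no effect and no-enzyme background for full effect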
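Human enzyme at 4 nM with 400 uM 4-methylumbelliferyl-alpha-D-pyranoside, citrate/phosphate buffer pH 5.0, 0.005% Tween-20, 20 min at room temperature. Compounds up to 77 uM. 4-MU fluorescence (Ex 365/Em 440) read after NaOH/glycine stop; AC50 from Hill fit.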
aGlu spleen mod: qHTS Assay for Inhibitors and Activators of Human alpha-Glucosidase From Spleen Homogenate; Lysosomal alpha-glucosidase (Homo sapiens), P10253; human spleen homogenate, 4-MU-alpha-glucoside fluorescence; Potency, µM (highest dose often 79.9 µM), for the others: at the highest dose activity change, negative = inhibition, actives largely listed as inhibitors; hit rate 0.006% among 240,000; AID 2112, 2009;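 also: potency is read from the fitted curve at half-maximal effect; 0% = enzyme with vehicle and -100% = no enzyme basal signal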
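Enzyme source: human spleen homogenate, 1 ug/well. Buffer 50 mM citric acid/K phosphate pH 5.0, 0.01% Tween-20. 4-MU-alpha-glucoside 1 mM; 37 C x 40 min; NaOH/glycine stop; fluorescence.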
* marks the source's active call; other numbers are inactive results; ? = inconclusive; / = no result shown; ! = a repeat was not active; [ ] = remark or other dose. Calls follow the shape of the dose curve; as a rule, active = well fitted curve in the direction sought with a large enough effect; inconclusive = small, poorly fitted or top-dose-only effect, or another doubt; inactive = no such curve, though single readings can be large; an effect the other way counts as inactive or inconclusive.

SMILES | GLA spleen mod | GLA inh pH 4.5 | GAA glycogen mod | N370S GC | GAA inhib | aGlu spleen mod
COc1cc(OC)c(OC)cc1CNc1cc(C)ccc1OC | 11% | 2 | 11µM* | 12% | -13% | 7%
Cc1cccc2sc(NNC(=O)C3=COCCO3)nc12 | 1% | 1 | ? | 4% | 4% | 0%
CCOC(=O)c1[nH]c2ccc(OC)cc2c1NC(=S)N1CCN(c2ccccc2OC)CC1 | 8% | 7 | 4µM* | 5% | 3% | -7%
COc1ccc(OC)c(NC(=O)NC2(C(F)(F)F)Oc3ccccc3O2)c1 | -4% | 3 | 35µM* | 7% | 0% | 2%
COc1ccccc1CNc1ccc(-c2nc(C(C)C)no2)cc1[N+](=O)[O-] | / | / | -4%[76.3 µM] | / | / | /
COc1cc(O)ccc1-c1nc2cc(C)ccn2c1Nc1ccccc1C | / | / | 13µM* | / | / | /
CCOC(=O)C(CCc1ccccc1)NC(C)C(=O)N1Cc2cc(OC)c(OC)cc2CC1C(=O)O (centres undefined) | -11% | / | / | -11% | / | 10%
COc1ccc(CNc2nc3c(-c4cccc(C)c4)nnn3c3ccccc23)cc1 | / | / | 11%[76.3 µM] | / | / | /
COC(=O)c1[nH]c2ccc(C)cc2c1NS(=O)(=O)c1ccc(F)cc1 | 8% | 8 | 10µM* | -36% | 8% | -5%
O=C(CCc1ccc(O)cc1)c1c(O)cc(O)cc1O | -1% | -14 | 31µM* | 18µM*! | / | 0%
CCN(CC)c1ccc(/C=N/Nc2nc(C)cc(C)n2)cc1 | 3% | -7 | 11µM* | -2% | / | 4%
Cc1c(NC(=O)Nc2ccc(Cl)cc2Cl)c(=O)n(-c2ccccc2)n1C | 4% | 0 | -9% | 12% | 6% | 0%
COc1ccc(/C=N/Nc2nonc2N)cc1OC | 7% | 8 | 16µM* | 24% | 0% | 3%
COc1cccc(C(c2c(NC(=O)c3ccccc3)sc(C)c2C)N2CCN(C)CC2)c1 (centres undefined) | 4% | 1 | 3% | 16µM* | 5% | 3%
COc1cccc(-c2nccc(NCc3cccs3)n2)c1 | 5% | / | / | 4µM* | / | 9%
COc1ccc(NC(=S)N/N=C2\CC(C)(C)Oc3ccc(O)cc32)cc1 | -4% | -3 | 8.9µM* | -3% | -5% | -2%
Cc1ccc(N2C(=O)C(Cl)=C(Nc3c(C)n(C)n(-c4ccccc4)c3=O)C2=O)cc1 | -20% | 1 | 25µM* | -20% | -5% | -9%
COc1cccc(OC)c1C1=Nn2c(nnc2-c2ccccc2C)SC1 | 6% | / | / | 0% | / | -7%
COc1ccc(NC(=S)NNC(=O)Cn2nc([N+](=O)[O-])cc2C)cc1 | 3% | 0 | 14µM* | 1% | -6% | 3%
Cc1ccc(OCCn2cc(/C(N)=N/O)c3ccccc32)cc1C | -5% | -6 | 40µM* | ? | -6% | -24%
COc1ccc(S(=O)(=O)Nc2cc(C(C)C)c(O)cc2C)cc1 | -1% | -6 | 20µM* | 0% | -9% | -2%
COc1ccc(S(=O)(=O)Nc2ccc(O)c3ccccc23)cc1 | -4% | -6 | 9.9µM* | 1% | 5% | 6%
Cc1cc(C)nc(SCC(=O)Nc2ccc(S(=O)(=O)Nc3ncccn3)cc2)n1 | -13% | -1 | 3.5µM* | 13% | 8% | -6%
O=S(=O)(Nc1cccc2cccnc12)c1ccccc1O | 4% | / | / | 9% | / | -7%
CCN(CC)S(=O)(=O)c1cc([N+](=O)[O-])ccc1NNC(=O)Nc1ccccc1OC | -1% | -4 | 22µM* | 2% | 6% | -3%
SMILES | GLA spleen mod | GLA inh pH 4.5 | GAA glycogen mod | N370S GC | GAA inhib | aGlu spleen mod
CCOC(=O)c1cc(-c2ccc(OC)cc2)nc2c1c(C)nn2CCC#N | ? | 5 | -25% | 12% | 13% | 24%
COc1ccccc1C1Nc2cccc3cccc(c23)N1 | 2% | 0 | 16µM* | -6% | -3% | 0%
CC(=O)N1CCN(c2ccc(NCc3cccc4ccccc34)cc2)CC1 | / | / | -16%[15.3 µM] | ? | / | /
CCOc1cc2c3c(c1)C1(Nc4ccccc4S1)C(=O)N3C(C)(C)CC2C (centres undefined) | -2% | -6 | 35µM* | 15% | -7% | -1%
Cc1ccc(-c2nc3cnccn3c2Nc2c(C)cccc2C)o1 | 0% | 9 | 3.5µM* | 11% | -11%[15.4 µM] | 0%
O=[N+]([O-])c1ccc(N2CCN(S(=O)(=O)c3ccccc3)CC2)cc1 | / | / | 0%[76.3 µM] | -6% | / | /
C(=Nc1ccc(Nc2ccccc2)cc1)c1ccc2ccccc2c1 | -9% | -1 | 18µM* | -6% | -5% | -3%
CCN(Cc1ccccc1)S(=O)(=O)c1ccc(C(=O)N(CCCN(C)C)c2nc3cc(C)cc(C)c3s2)cc1 | / | / | / | 14µM* | / | /
CCOC(=O)c1c(NC(=O)c2cc(=O)c3cc(Cl)ccc3o2)sc(C)c1C | / | / | 14%[76.3 µM] | / | / | /
CC(=O)Nc1cccc(NC(=O)CN2C(=O)CCSc3ccccc32)c1 | / | / | 13%[76.3 µM] | / | / | /
Cc1nnc(N/N=C/c2cc([N+](=O)[O-])c(N3CCC(C)CC3)cc2N2CCC(C)CC2)n1N | 1% | -11 | 31µM* | -14% | ? | -7%
Cc1cccc(N2C(=O)C(Cl)=C(Nc3c(C)n(C)n(-c4ccccc4)c3=O)C2=O)c1C | -26% | -8 | ? | -1% | 1% | -11%
COc1cc2c(c(OC)c1OC)-c1c(cc3c(c1OC)OCO3)CC(C)C(C)(O)C2OC(=O)c1ccccc1 (centres undefined) | -11% | / | / | -4% | / | -4%
C[C@H](O)C(N)C(=O)O (some centres undefined) | 0% | / | / | 0% | / | 2%
COc1cc(Br)c(C2CC(=O)Nc3cc4c(cc32)OCCO4)cc1OC (centres undefined) | / | / | -2%[76.3 µM] | / | / | /
CCOC(=O)/C(=N/Nc1ccccc1)c1csc(Nc2ccccc2)n1 | 1% | -15 | ? | 11% | -9% | -8%
OC1OC[C@H](O)[C@@H](O)[C@H]1O (some centres undefined) | 3% | / | / | -6% | / | -7%
CC(=O)Nc1ccc(Nc2nc3c(S(=O)(=O)c4cccc(Cl)c4)nnn3c3ccsc23)cc1 | / | / | 15%[76.3 µM] | / | / | /
COc1ccc(/C=N/Nc2nc3ccccc3[nH]2)cc1OC | 7% | -2 | ? | -14% | -2% | 2%
Cc1ccccc1Nc1nc(NCc2ccco2)c2ccccc2n1 | -1% | 2 | -2% | 20µM* | -3% | -1%
